Laboratory results reported in the supplement of paper PMC11732987, “Enantioselective OTUD7B fragment discovery through chemoproteomics screening and high-throughput optimisation” (Communications Chemistry, 2025).

Columns and labels:
Experiment in all cases: log2 ratio of Biotin-Ahx-Ub-VS probe labelling (fragment/DMSO); higher = less target engagement (more negative = stronger competition), active = hit call of the paper (q ≤ 0.05, log2 ratio ≤ -1)
Conditions in all cases: compound concentration: 200 uM; treatment time: 3 h
OTUD6B = target: T1, OTUD6B (UniProt Q8N6M0)
T1 sequence (whole entry): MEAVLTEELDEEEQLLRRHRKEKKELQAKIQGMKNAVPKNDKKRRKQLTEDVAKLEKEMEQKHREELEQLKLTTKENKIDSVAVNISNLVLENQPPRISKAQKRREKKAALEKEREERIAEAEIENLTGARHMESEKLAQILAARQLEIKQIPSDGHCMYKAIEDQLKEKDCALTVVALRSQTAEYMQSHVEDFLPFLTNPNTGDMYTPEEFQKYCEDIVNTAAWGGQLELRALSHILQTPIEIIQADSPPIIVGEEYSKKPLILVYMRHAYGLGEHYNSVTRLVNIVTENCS
Summary of the method: (§1)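 Labelling with Biotin-Ahx-Ub-VS (0.5 µM final, 1 h) followed a 3 h triplicate treatment of HEK293T lysate (495 µg per sample, Tris/CHAPS/IGEPAL buffer with protease inhibitors) with fragment at 200 µM or vehicle. Labelled DUBs were NeutrAvidin-enriched, digested with LysC and trypsin, and run by diaPASEF LC-MS/MS. The values, average log2 fragment/vehicle ratios by unpaired t-test, come from global-median-normalised Spectronaut label-free quantities. Proteins with ≥2 unique peptides were used.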

OTUD7B = target: T2, OTUD7B (UniProt Q6GQQ9)
T2 sequence (whole entry): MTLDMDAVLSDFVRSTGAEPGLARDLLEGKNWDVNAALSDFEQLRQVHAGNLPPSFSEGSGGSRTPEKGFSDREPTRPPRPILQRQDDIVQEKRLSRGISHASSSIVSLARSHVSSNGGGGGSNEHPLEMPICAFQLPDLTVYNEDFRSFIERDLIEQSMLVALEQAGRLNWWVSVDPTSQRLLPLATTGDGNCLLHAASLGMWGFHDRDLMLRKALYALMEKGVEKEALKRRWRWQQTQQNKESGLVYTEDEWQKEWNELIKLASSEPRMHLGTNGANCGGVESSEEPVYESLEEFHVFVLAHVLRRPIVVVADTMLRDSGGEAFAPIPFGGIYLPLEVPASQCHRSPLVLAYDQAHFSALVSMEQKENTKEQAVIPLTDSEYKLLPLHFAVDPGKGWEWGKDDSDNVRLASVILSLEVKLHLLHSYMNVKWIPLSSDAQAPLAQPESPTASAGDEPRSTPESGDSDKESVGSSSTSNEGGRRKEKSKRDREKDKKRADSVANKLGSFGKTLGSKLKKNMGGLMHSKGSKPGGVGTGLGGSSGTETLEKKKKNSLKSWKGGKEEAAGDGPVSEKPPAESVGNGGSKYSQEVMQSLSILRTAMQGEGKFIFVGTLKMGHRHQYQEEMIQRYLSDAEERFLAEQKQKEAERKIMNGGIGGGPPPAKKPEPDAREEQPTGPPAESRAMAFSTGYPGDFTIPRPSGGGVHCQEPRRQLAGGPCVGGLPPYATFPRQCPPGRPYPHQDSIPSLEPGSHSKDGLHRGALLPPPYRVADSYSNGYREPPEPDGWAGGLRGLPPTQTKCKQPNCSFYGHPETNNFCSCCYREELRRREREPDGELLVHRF
Summary of the method: as §1

PRPF8 = PRPF8 (UniProt Q6P2Q9)
Summary of the method: as §1

PSMD7 = target: T3, PSMD7 (UniProt P51665)
T3 sequence (whole entry): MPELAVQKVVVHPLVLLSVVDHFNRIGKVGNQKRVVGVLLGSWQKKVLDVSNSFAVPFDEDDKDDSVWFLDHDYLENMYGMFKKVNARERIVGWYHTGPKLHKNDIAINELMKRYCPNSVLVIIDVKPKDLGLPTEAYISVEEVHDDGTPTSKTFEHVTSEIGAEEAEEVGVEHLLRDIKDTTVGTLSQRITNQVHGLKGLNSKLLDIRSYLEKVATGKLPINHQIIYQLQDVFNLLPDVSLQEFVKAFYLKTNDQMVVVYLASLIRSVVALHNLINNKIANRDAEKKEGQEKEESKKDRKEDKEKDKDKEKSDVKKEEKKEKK
Summary of the method: as §1

UCHL1 = UCHL1 (UniProt P09936)
Summary of the method: as §1

UCHL3 = target: T4, UCHL3 (UniProt P15374)
T4 sequence (whole entry): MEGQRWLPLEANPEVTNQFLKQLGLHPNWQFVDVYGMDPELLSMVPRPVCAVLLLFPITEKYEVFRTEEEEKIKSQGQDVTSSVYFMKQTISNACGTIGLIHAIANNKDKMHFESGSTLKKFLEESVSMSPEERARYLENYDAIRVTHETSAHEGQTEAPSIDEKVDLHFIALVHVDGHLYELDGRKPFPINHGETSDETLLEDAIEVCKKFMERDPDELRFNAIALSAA
Summary of the method: as §1

UCHL5 = target: T5, UCHL5 (UniProt Q9Y5K5)
T5 sequence (whole entry): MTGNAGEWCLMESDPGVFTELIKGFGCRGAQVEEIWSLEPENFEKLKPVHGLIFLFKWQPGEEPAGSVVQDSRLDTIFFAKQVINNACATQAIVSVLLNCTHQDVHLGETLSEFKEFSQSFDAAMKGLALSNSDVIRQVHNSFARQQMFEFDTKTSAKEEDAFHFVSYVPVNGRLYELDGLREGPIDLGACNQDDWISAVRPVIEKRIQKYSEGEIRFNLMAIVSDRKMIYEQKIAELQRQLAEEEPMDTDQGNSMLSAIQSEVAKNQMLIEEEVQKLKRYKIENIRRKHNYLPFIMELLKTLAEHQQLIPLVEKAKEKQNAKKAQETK
Summary of the method: as §1

USP10 = USP10 (UniProt Q14694)
Summary of the method: as §1

USP15 = target: T6, USP15 (UniProt Q9Y4E8)
T6 sequence (whole entry): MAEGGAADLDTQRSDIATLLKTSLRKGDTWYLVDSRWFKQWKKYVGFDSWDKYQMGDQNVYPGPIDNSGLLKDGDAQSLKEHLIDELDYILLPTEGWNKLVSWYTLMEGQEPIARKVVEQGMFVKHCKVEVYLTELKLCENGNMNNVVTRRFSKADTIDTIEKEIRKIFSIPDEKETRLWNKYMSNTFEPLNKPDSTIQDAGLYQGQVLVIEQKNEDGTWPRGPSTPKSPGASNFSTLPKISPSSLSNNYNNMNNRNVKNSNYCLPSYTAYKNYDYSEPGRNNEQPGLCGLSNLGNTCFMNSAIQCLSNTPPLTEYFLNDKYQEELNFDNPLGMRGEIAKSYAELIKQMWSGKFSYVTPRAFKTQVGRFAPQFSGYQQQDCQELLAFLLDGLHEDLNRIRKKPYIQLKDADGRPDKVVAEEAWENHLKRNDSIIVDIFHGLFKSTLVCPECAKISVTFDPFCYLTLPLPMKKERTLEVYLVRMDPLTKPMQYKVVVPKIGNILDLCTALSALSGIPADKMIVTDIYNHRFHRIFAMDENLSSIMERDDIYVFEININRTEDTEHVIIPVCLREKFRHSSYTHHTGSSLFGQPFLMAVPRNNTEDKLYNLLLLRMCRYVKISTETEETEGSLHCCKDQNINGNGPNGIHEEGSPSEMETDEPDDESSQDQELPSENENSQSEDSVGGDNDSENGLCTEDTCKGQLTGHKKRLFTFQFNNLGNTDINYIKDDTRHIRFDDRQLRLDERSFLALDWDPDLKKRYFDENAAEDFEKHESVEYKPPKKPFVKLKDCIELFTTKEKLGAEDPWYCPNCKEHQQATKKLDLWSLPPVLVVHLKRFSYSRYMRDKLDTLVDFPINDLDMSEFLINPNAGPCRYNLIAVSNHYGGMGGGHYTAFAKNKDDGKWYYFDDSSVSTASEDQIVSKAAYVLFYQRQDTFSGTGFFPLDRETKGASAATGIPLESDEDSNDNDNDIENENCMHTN
Summary of the method: as §1

USP16 = USP16 (UniProt Q9Y5T5)
Summary of the method: as §1

Measured: log2 ratio of Biotin-Ahx-Ub-VS probe labelling

USP16, sequence (Q9Y5T5 whole entry, looked up): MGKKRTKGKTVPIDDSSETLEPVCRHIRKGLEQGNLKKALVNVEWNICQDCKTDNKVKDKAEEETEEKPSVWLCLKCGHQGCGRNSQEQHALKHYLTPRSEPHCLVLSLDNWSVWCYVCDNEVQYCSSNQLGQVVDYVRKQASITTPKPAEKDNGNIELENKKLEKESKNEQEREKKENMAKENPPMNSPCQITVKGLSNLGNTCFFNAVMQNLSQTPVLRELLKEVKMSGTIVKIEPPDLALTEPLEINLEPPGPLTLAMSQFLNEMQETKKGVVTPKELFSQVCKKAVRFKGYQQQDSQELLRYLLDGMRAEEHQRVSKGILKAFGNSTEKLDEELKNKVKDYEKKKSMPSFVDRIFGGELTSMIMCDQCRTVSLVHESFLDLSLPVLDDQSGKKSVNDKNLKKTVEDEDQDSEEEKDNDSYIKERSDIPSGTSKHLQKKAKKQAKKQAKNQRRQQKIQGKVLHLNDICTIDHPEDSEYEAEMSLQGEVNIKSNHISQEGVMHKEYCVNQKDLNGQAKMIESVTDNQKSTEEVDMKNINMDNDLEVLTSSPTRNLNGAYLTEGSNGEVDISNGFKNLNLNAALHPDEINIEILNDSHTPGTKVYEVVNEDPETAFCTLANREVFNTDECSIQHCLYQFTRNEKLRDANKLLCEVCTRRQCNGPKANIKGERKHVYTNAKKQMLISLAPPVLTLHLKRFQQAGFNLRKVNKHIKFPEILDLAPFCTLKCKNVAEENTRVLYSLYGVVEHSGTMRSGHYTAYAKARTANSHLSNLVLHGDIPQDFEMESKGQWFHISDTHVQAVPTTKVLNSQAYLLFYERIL
UCHL1, sequence (P09936 whole entry, looked up): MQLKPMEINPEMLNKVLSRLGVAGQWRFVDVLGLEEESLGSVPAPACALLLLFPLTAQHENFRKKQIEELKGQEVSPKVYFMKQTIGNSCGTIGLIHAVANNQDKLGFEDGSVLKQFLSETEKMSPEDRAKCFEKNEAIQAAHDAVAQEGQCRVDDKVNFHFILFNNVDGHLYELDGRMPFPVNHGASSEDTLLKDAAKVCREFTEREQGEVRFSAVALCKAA
USP10, sequence (Q14694 whole entry): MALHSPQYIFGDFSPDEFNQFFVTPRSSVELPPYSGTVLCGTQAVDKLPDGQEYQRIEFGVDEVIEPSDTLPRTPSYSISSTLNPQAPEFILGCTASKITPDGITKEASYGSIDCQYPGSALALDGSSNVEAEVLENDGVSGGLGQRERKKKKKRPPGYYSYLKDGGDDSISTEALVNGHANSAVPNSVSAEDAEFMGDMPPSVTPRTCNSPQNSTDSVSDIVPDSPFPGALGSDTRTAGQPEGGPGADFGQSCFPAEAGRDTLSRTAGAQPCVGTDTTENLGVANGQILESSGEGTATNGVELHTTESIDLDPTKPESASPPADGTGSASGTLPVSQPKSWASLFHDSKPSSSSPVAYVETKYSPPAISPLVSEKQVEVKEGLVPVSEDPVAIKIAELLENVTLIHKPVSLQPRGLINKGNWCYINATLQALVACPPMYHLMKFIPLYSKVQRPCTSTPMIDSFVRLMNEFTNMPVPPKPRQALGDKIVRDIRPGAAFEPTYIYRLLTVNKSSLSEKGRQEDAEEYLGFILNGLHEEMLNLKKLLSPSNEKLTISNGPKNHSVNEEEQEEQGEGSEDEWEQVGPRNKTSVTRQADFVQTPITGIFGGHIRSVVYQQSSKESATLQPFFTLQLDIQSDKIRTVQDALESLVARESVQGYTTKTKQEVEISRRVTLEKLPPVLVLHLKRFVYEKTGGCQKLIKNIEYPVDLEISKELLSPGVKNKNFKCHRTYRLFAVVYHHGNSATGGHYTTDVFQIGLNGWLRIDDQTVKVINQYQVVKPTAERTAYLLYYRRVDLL

O=C(CCl)Nc1nnc(CC(F)(F)F)o1
active: UCHL1 -1.5
inactive: OTUD6B -0.105 | OTUD7B -0.451 | PRPF8 0.0577 | PSMD7 -0.157 | UCHL3 -0.128 | UCHL5 -0.204 | USP10 -0.0274 | USP15 -0.341 | USP16 0.0973
